The values below come from PubChem BioAssay (NCI).

The structures appear in SMILES notation. Compounds without any hit were thinned out: in the full panel of roughly 83,000, 20% have a hit.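 A percent growth of 40 corresponds to 60% growth inhibition; 0 means no net growth; -100 means all cells died. Active threshold: below 10.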 Values without a mark were called inactive. The source made the active and inactive calls.

Some test systems named below: SK-MEL-2 melanoma; EKVX NSCLC; SN12C renal; UO-31 renal; TK-10 renal; ACHN renal; CAKI-1 renal; A498 renal; CCRF-CEM leukemia; MOLT-4 leukemia; RPMI-8226 leukemia; OVCAR-8 ovarian; OVCAR-5 ovarian; OVCAR-4 ovarian; SK-OV-3 ovarian; IGROV1 ovarian; OVCAR-3 ovarian; HS 578T breast; NCI/ADR-RES ovarian.
Common to all, as to assay: NCI-60 one-dose screen, 48 h (100 = growth as untreated, 0 = no growth, -100 = all killed)
Conditions in all cases: 10 µM unless noted

With `COc1ccc(-c2cc(-c3cc(OC)c(OC)c(OC)c3)nc(N3CCOCC3)c2C#N)cc1`, the growth in the assay on SK-MEL-2 melanoma was 76.1%; with EKVX NSCLC, 64.9%; in the assay on SN12C renal, 81%; in the assay with UO-31 renal it was 63.7%; with TK-10 renal, 100%; in the assay on ACHN renal, 68.3%. Besides, the growth in the assay with CAKI-1 renal was -22.7% (active); with A498 renal, 76.7%; in the assay on CCRF-CEM leukemia it was 89.9%; in the assay on MOLT-4 leukemia, 56.7%; in the assay on RPMI-8226 leukemia it was 63.7%; with OVCAR-8 ovarian, 78.9%. In addition, the growth with OVCAR-5 ovarian is 78.4%; in the assay on OVCAR-4 ovarian, 85.8%; in the assay on SK-OV-3 ovarian it was 98.2%; with IGROV1 ovarian, 77.6%; in the assay with OVCAR-3 ovarian, 82.9%; in the assay on HS 578T breast it was 67.5%. Besides, the growth in the assay with NCI/ADR-RES ovarian is 29.9%.
As to `Cc1cc2nc3cc(C)c(N)cc3[n+](-c3ccccc3)c2cc1N`, the growth in the assay on SK-MEL-2 melanoma is 82.8%; with EKVX NSCLC, 47.3%; in the assay with SN12C renal, 13.9%; in the assay with UO-31 renal, 84.2%; in the assay on TK-10 renal, 93.8%; with ACHN renal, 89.1%. The growth in the assay on CAKI-1 renal was 97.5%; in the assay on A498 renal it was 85.7%; in the assay on CCRF-CEM leukemia, 58.3%; in the assay on MOLT-4 leukemia it was 52.8%; in the assay on RPMI-8226 leukemia, 41.4%; with OVCAR-8 ovarian it was 40.7%. The growth is 103% in the assay with OVCAR-5 ovarian; 36.4% in the assay on OVCAR-4 ovarian; 91.3% in the assay with SK-OV-3 ovarian; 79.4% with IGROV1 ovarian; 26.2% with OVCAR-3 ovarian; 59.2% with HS 578T breast. Moreover, the growth in the assay on NCI/ADR-RES ovarian is 101%.
With `COc1ccc(S(=O)(=O)n2cc(C3OC(c4cc(OC)c(OC)c(OC)c4)=NN3C(C)=O)c3ccccc32)cc1OC` (configuration not stated), the growth in the assay with SK-MEL-2 melanoma was 95.5%; with EKVX NSCLC, 78.9%; with SN12C renal, 88%; with UO-31 renal it was 58.2%; in the assay with TK-10 renal, 94.9%; in the assay on ACHN renal it was 85.3%. The growth in the assay with CAKI-1 renal was 76.2%; in the assay on A498 renal it was 117%; in the assay with CCRF-CEM leukemia, 73.4%; in the assay on MOLT-4 leukemia it was 58.7%; in the assay on RPMI-8226 leukemia, 61.5%; in the assay on OVCAR-8 ovarian, 80.9%. Moreover, the growth was 85.8% in the assay on OVCAR-5 ovarian; 77.9% with OVCAR-4 ovarian; 96.6% with SK-OV-3 ovarian; 83.5% in the assay with IGROV1 ovarian; 112% in the assay with OVCAR-3 ovarian; 92.3% in the assay with HS 578T breast. Moreover, the growth in the assay with NCI/ADR-RES ovarian was 81.7%.
With `O=C(CSc1nc2ccccc2[nH]1)Nc1cccc(Cl)c1`, the growth in the assay on SK-MEL-2 melanoma was 104%; with EKVX NSCLC, 94.7%; with SN12C renal, 93%; with UO-31 renal it was 77.6%; in the assay on TK-10 renal, 109%; with ACHN renal, 99.2%. Moreover, the growth was 80.7% in the assay on CAKI-1 renal; 73.3% in the assay with A498 renal; 104% in the assay on CCRF-CEM leukemia; 117% in the assay with MOLT-4 leukemia; 102% in the assay with RPMI-8226 leukemia; 106% in the assay on OVCAR-8 ovarian. The growth in the assay on OVCAR-5 ovarian was 98.7%; with OVCAR-4 ovarian, 95.7%; with SK-OV-3 ovarian, 97.9%; in the assay on IGROV1 ovarian it was 96.2%; with OVCAR-3 ovarian, 102%; with HS 578T breast, 91.9%. Moreover, the growth in the assay on NCI/ADR-RES ovarian is 103%.
Take `COc1cc(C(=O)N/N=C/c2cc3cc(OCc4ccccc4)ccc3nc2OC)cc(OC)c1OC`: the growth with SK-MEL-2 melanoma was 85.4%; in the assay on EKVX NSCLC, 85.4%; in the assay on SN12C renal it was 87.9%; in the assay with UO-31 renal, 81%; with TK-10 renal, 72.1%; with ACHN renal it was 95.2%. The growth with CAKI-1 renal is 98.2%; with A498 renal, 95.6%; with CCRF-CEM leukemia it was 65.9%; in the assay on MOLT-4 leukemia, 62.5%; in the assay with RPMI-8226 leukemia it was 35.6%; with OVCAR-8 ovarian, 68.4%. For the same molecule, the growth in the assay with OVCAR-5 ovarian is 86.9%; with OVCAR-4 ovarian, 63.4%; in the assay on SK-OV-3 ovarian it was 91.1%; in the assay on IGROV1 ovarian, 111%; with OVCAR-3 ovarian, 99.4%; in the assay with HS 578T breast, 61.2%. Moreover, the growth in the assay with NCI/ADR-RES ovarian is 82.2%.
Consider `COc1ccc2c(c1)nc(NNC(=O)c1cnccn1)c1cccn12`, for which the growth in the assay with SK-MEL-2 melanoma is 64.8%; in the assay with EKVX NSCLC it was 22.2%; in the assay on SN12C renal it was 35.4%; in the assay on UO-31 renal, 4.76% (active); in the assay with TK-10 renal it was 31.1%; in the assay on ACHN renal it was 7.83% (active). The growth in the assay on CAKI-1 renal is 21.3%; in the assay with A498 renal it was 49.2%; with CCRF-CEM leukemia, 11.7%; with MOLT-4 leukemia it was 5.36% (active); in the assay on RPMI-8226 leukemia, 23.5%; in the assay on OVCAR-8 ovarian, 24.1%. For the same molecule, the growth in the assay on OVCAR-5 ovarian was 42.3%; with OVCAR-4 ovarian, 17.5%; in the assay on SK-OV-3 ovarian, 26.5%; in the assay on IGROV1 ovarian, 16.3%; in the assay with OVCAR-3 ovarian, 15.3%; in the assay on HS 578T breast, 78.2%. Moreover, the growth in the assay on NCI/ADR-RES ovarian is 9.97% (active).
Take `O=C(CCc1nnc(-c2c(Cl)cccc2Cl)o1)c1nc2ccccc2[nH]1`: the growth in the assay with SK-MEL-2 melanoma was 59.4%; in the assay on EKVX NSCLC, 61%; with SN12C renal, 61.2%; in the assay on UO-31 renal it was 52.1%; in the assay with TK-10 renal, 64%; in the assay on ACHN renal it was 81.3%. In addition, the growth in the assay on CAKI-1 renal is 59.8%; in the assay with A498 renal, 58.4%; in the assay with CCRF-CEM leukemia it was 47.3%; in the assay with MOLT-4 leukemia, 20.7%; with RPMI-8226 leukemia, 30.9%; in the assay with OVCAR-8 ovarian it was 57.2%. In addition, the growth in the assay with OVCAR-5 ovarian is 81.2%; in the assay on OVCAR-4 ovarian, 58.8%; in the assay on SK-OV-3 ovarian it was 64.8%; in the assay on IGROV1 ovarian, 57.6%; in the assay on OVCAR-3 ovarian, 66.4%; in the assay with HS 578T breast, 82.3%. In addition, the growth in the assay on NCI/ADR-RES ovarian is 63.3%.
Consider `COc1ccc(/C=N/Nc2cc(=O)[nH]c3ccc(Cl)cc23)cc1`, for which the growth with SK-MEL-2 melanoma is 48.8%; in the assay with EKVX NSCLC, 63.8%; with SN12C renal it was 62.3%; in the assay with UO-31 renal it was 94.7%; in the assay with TK-10 renal, 12.5%; in the assay on ACHN renal, 72.7%. Besides, the growth in the assay on CAKI-1 renal was 86.2%; in the assay with A498 renal, 80.7%; with CCRF-CEM leukemia it was 38.2%; in the assay with MOLT-4 leukemia, 30.4%; with RPMI-8226 leukemia, 36.6%; with OVCAR-8 ovarian, 69.1%. In addition, the growth with OVCAR-5 ovarian was 95.1%; in the assay with OVCAR-4 ovarian it was 43.1%; in the assay with SK-OV-3 ovarian, 95.2%; in the assay on IGROV1 ovarian, 75.7%; with OVCAR-3 ovarian, 11.8%; with HS 578T breast, 91.7%. For the same molecule, the growth in the assay with NCI/ADR-RES ovarian was 78%.
